The list is not random: actives were taken first. Their share in the collection is about 1.1%.
NCOA3 inh = inhibitors of human steroid receptor coactivator 3 (SRC3); Q9Y6Q9; HEK293 GAL4-SRC3 luciferase reporter, luminescence; inhibition, % at 3.6 µM; 0.17% of 360,000 active; AID 588352;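 active = inhibition above a per-campaign cutoff, the mean of all compounds plus 3 SD, cut at about 60% in these data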;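 also: 0% = DMSO-treated cells and 100% = gossypol-treated cells at 36 µM; higher means less SRC3-driven luciferase light from the GAL4 reporter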
Target sequence (Q9Y6Q9 whole entry, looked up, the tested form may be a part): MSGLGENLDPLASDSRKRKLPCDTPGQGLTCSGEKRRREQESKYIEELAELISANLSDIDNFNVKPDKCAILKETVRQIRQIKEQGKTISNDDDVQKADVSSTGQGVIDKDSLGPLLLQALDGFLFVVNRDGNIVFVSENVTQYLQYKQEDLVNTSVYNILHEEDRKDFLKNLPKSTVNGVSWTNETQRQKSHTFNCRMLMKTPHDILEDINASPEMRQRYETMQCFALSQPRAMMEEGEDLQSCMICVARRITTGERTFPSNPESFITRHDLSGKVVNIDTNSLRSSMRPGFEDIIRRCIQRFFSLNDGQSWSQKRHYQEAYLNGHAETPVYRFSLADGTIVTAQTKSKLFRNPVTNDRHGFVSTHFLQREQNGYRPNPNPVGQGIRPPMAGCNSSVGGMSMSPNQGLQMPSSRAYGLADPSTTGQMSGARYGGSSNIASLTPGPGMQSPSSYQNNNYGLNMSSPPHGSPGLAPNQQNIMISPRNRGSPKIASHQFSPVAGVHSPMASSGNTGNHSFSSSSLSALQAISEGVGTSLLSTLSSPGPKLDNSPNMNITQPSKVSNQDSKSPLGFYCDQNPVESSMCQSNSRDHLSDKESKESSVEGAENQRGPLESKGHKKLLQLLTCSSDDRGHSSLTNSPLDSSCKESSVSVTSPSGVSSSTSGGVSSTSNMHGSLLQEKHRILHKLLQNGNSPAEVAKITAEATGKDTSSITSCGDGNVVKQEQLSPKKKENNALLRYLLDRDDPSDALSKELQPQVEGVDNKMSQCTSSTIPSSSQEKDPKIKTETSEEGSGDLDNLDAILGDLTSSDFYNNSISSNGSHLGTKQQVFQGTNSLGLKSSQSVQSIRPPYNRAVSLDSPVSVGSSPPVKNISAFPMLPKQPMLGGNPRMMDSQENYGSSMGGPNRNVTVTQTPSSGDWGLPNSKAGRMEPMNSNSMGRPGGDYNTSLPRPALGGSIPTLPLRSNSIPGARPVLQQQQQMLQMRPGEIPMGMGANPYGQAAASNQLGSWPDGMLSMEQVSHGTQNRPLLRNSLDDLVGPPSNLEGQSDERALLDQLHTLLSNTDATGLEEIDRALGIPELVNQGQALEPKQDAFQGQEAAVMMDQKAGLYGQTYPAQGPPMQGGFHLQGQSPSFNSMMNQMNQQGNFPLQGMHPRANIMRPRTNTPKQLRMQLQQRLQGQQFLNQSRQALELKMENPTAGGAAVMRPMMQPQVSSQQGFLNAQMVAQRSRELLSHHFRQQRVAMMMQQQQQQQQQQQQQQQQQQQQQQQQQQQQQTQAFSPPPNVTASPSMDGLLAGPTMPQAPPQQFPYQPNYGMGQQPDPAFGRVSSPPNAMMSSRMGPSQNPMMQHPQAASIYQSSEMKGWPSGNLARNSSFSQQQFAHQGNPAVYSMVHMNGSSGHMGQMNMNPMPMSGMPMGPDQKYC
GalR3 antagonist = human GalR3 antagonism; 0.44% of 360,000 active; inhibition, % at 3 µM; HEK293 GalR3-CNG cAMP membrane potential fluorescence; galR3 body fused to GalR1 C-terminus; O60755;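 active = inhibition above the screen-wide average plus 3 SD, cut at about 13% in these data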;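 also: forskolin and galanin both at EC90 stimulate the cells; cAMP rise reported by CNG channel membrane potential dye signal; 0% = forskolin plus galanin with DMSO and 100% = forskolin alone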
NR2F2 inh = NR2F2 (human) inhibition, primary screen; P24468; HEK293T NGFI-A luciferase reporter, luminescence; inhibition, % at 8.6 µM; 0.7% of 370,000 active;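 active = inhibition above a per-plate cutoff, mean inhibition of test wells between control levels plus 3 SD, cut at about 38% in these data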;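 also: cells cotransfected with COUP-TFII expression vector driving the NGFI-A reporter; 0% = median of COUP-TF2 test wells and 100% = reporter-only cells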
NCOA1 inh = inhibitors of human steroid receptor coactivator 1 (SRC1). HEK293 GAL4-SRC1 luciferase reporter, luminescence. inhibition, % at 3.6 µM. 0.12% of 360,000 active;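 active = inhibition above the campaign mean plus 3 SD, with each screening campaign given its own cutoff, cut at about 60% in these data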;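 also: 0% = DMSO treated cells and 100% = gossypol at 36 µM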
NR5A2 inv ag = inverse agonists of human LRH-1 (NR5A2); O00482; HEK293T StAR-luciferase reporter, LRH-1 transfected, 24 h; inhibition, % at 3.6 µM; 0.13% of 360,000 active; AID 602396;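 active = inhibition above the mean inhibition of all tested compounds plus 3 SD, cut at about 73% in these data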;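 also: 0% = DMSO wells and 100% = reporter-only cells lacking LRH-1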
SRC2 inh = inhibits human steroid receptor coactivator 2. 0.17% of 370,000 active. HEK293 GAL4-SRC2 luciferase reporter, luminescence. Q15596. inhibition, % at 9 µM;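 active = inhibition above the mean inhibition of all tested compounds plus 3 SD, set per campaign, cut at about 52% in these data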;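 also: 0% = DMSO treated cells and 100% = cells given Gossypol at 36 µM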
GalR3 antag conf = confirmation of human galanin receptor 3 antagonists; 59% of 1,600 active; inhibition, % at 3 µM; shares compounds with GalR3 antagonist; HEK293 GalR3 CNG cAMP biosensor, membrane potential fluorescence; galR3 fused to GalR1 carboxy tail; challenged with forskolin and galanin at EC90;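 active = inhibition above the primary screen's cutoff, the mean inhibition of all screened compounds plus 3 SD, cut at about 13% in these data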;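 also: 0% = forskolin plus galanin and 100% = forskolin alone with DMSO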
CNG parental = parental cell agonism counter-screen for GalR3 antagonists; shares compounds with GalR3 antagonist; 10% of 1,600 active; AID 652268; HEK293-CNG parental cells, cAMP membrane potential fluorescence; normalised: DMSO wells 0%, forskolin wells 100%; activation, % at 3 µM; in the data active = activation above about 1.3%
* hit, by the source's call; / = no result given.

SMILES	NCOA3 inh	GalR3 antagonist	NR2F2 inh	NCOA1 inh	NR5A2 inv ag	SRC2 inh	GalR3 antag conf	CNG parental
O=C(COC(=O)C(O)C(O)C(=O)OCC(=O)c1ccc(C(F)(F)F)cc1)c1ccc(C(F)(F)F)cc1 (stereo unspecified)	22.3	12.7*	22.8	-56.4	-19.3	9.9	9.6	0.3
CCOC(=O)SC1=N/C(=C\c2ccc(N(C)C)cc2)C(=O)S1	2.2	-2.2	-9.9	-16.4	5.0	-11.4	/	/
COc1ccc(NCc2nnc(SCC(=O)Nc3ccccc3)n2C)cc1	13.0	/	7.1	-4.3	1.0	0.1	-0.6	-0.1
Cc1[nH]nc(SCC(=O)N2CCCCC2)c1[N+](=O)[O-]	-32.0	-1.0	-10.3	-34.3	-35.3	-48.8	/	/
COc1ccc(-n2c(SCc3ccc([N+](=O)[O-])cc3)nnc2-c2ccc(C)cc2)cc1	11.7	49.8*	2.4	-8.9	-11.2	14.3	10.6	0.7
C#CCCN([C@@H](CC(C)C)C(=O)OC)S(=O)(=O)c1ccccc1Br	/	/	1.7	/	/	2.1	/	/
COc1ccc(-n2c(SCC(=O)Nc3ccc(OCc4ccccc4)cc3)nnc2-c2ccc(C)cc2)cc1	/	/	-15.3	/	/	-2.1	/	/
CN(C)S(=O)(=O)c1cccc(C(=O)N/N=C\c2cccc(C#N)c2)c1	/	/	5.1	/	/	-16.6	/	/
N/C(=N\OC(=O)c1ccccc1)c1ccccn1	-66.7	-1.4	-8.7	-99.4	-87.9	-17.4	/	/
Cc1ccccc1NC(=O)N1CCCC1C(=O)NCc1cccs1 (stereo unspecified)	5.4	/	3.6	14.0	-23.4	-24.0	1.4	-1.5
Cc1cc(C(=O)O[C@@H]2CCC[C@]3(C(=O)N(Cc4ccccc4)c4ccccc43)[C@H]2NC(=O)CCc2ccccc2)no1	/	/	7.2	/	/	-1.2	/	/
O=[N+]([O-])c1ccccc1-c1cc(-c2cc(Cl)ccc2O)n[nH]1	-11.2	18.6*	10.4	-20.0	-16.5	-25.3	-1.9	-2.5
COc1ccc(/C=N/NC(=O)C(Cc2c[nH]c3ccccc23)NC(=O)OCC(C)C)cc1[N+](=O)[O-] (stereo unspecified)	-18.9	14.7*	4.4	-0.9	-4.1	-7.0	25.9*	-0.1
COc1cc2c(cc1OC)-c1cc(OCc3cccnc3)nc(=O)n1CC2	-14.9	2.2	-21.0	-23.5	-6.2	-21.1	/	/
Cc1occc1-c1nnc(SCCNCCO)o1	2.4	14.9*	-10.2	-2.5	-54.6	8.5	4.8	-0.4
Cc1ccc(S(=O)(=O)NCc2cccnc2)s1	2.6	12.8*	28.7	-8.1	16.0	15.1	3.3	-0.1
COc1ccc(Nc2cc3n(c(=O)n2)CCc2cc(OC)c(OC)cc2-3)c(C)c1	-16.9	39.5*	-55.3	-41.9	14.5	-38.9	71.9*	0.4
C[N+](C)(C)C/C=C1/COCO1	-12.1	19.5*	-6.0	-1.3	1.4	5.3	13.4*	0.3
O=C(Cn1cnc2ccccc2c1=O)Nc1ccc2c(c1)OCO2	-43.5	-2.9	-24.6	-54.4	-30.2	-24.3	/	/
CCc1nc2ccc(C(=O)Nc3ccc(OC)c(OC)c3)cn2c1N(CC)CCOC	8.2	12.8*	-0.7	1.7	15.7	-1.4	6.7	0.0
CCS(=O)(=O)c1ccc(O)c(NC(=O)/C=C/c2ccccc2)c1	-40.4	12.7*	-33.5	-41.3	-73.8	-29.9	-0.5	0.1
CCCCN(C)C(=O)c1cc2cc([N+](=O)[O-])cc(OC)c2oc1=O	5.2	21.6*	5.0	13.6	16.3	6.1	2.2	0.2
CCOC(=O)[C@@H]1CSCCS(=O)(=O)N1C(=O)[C@H](C)NC(=O)OC(C)(C)C	/	-6.6	-15.4	/	/	-26.8	/	/
O=S1(=O)N[C@H](c2ccccc2)COc2cc(Br)ccc21	/	1.0	-16.7	/	/	-22.2	/	/
Cn1cnc([N+](=O)[O-])c1S(=O)(=O)c1ccc(Cl)cc1	-10.3	12.7*	-10.4	-3.1	28.9	13.2	1.3	0.2
SMILES	NCOA3 inh	GalR3 antagonist	NR2F2 inh	NCOA1 inh	NR5A2 inv ag	SRC2 inh	GalR3 antag conf	CNG parental
COc1ccc(-c2nc3cc(NC(=O)Cc4ccc(OC)c(OC)c4)ccc3o2)cc1	3.3	37.6*	28.5	-6.6	-2.5	-13.0	11.0	-0.3
Cc1ccc(S(=O)(=O)N2CCOCC2)cc1C(=O)N1CCCC1	0.3	-6.9	5.8	17.4	-12.8	8.1	/	/
C#CCOCCOCCOCCNc1nc(N2CCN(C(=O)[C@H]([C@@H](C)CC)n3cc(CCC(=O)O)nn3)CC2)nc(N2CCN(C(=O)[C@H](CCCCN)n3cc(CCC(=O)O)nn3)CC2)n1	-7.5	/	0.3	-8.8	13.4	-21.3	-3.0	0.4
Cc1ccc(-n2c(Cc3cccs3)nnc2SCc2ccc(Br)cc2)cc1	/	/	2.2	/	/	18.9	/	/
CCC(=O)c1ccc(OCC(=O)Nc2cccc(S(=O)(=O)N3CCCCCC3)c2)cc1	8.3	98.2*	27.5	-8.8	2.8	15.5	97.3*	-0.6
COCCN(C(=O)COC(=O)CCS(=O)(=O)c1ccccc1)c1c(N)n(Cc2ccccc2)c(=O)[nH]c1=O	-10.3	14.1*	-23.8	-6.0	-5.8	-26.0	-2.5	0.2
Cc1nn(C)c(Nc2ccc(Br)cc2)c1Br	30.3	49.4*	36.1	-0.9	24.6	4.7	85.7*	-0.9
COc1ccc(N2C(=O)CC(NCc3ccncc3)C2=O)cc1 (stereo unspecified)	-10.5	7.0	6.3	4.1	17.8	1.5	/	/
CC(c1ccc(Cl)cc1)n1c(-c2ccc3ccccc3n2)n[nH]c1=S (stereo unspecified)	12.8	13.1*	-3.0	2.2	-10.4	5.8	6.8	0.8
N#Cc1ccc(CN2CCN(C(=O)CNC(=O)Cc3cccc4ccccc34)CC2)cc1	-8.1	21.6*	15.3	14.6	21.3	22.4	9.6	0.1
COc1ccc(CCC(=O)OCC(=O)NC2CCCC2)cc1OC	4.3	0.5	6.6	8.0	5.9	-38.6	/	/
COCCCNC(=O)C[C@H]1C[C@@]2(C(=O)OC)C(=C[C@H](C3CCCC3)O[C@@H]2C)N(CCc2ccc(OC)c(OC)c2)C1=O	/	/	8.1	/	/	3.2	/	/
Cc1noc(C)c1Cn1nc(C(=O)O)c2ccccc2c1=O	20.8	19.2*	1.9	-7.6	-0.1	-24.4	27.0*	0.6
Cn1c(=O)[nH]c2c(Cl)nccc21	19.5	16.3*	8.2	9.0	15.3	1.2	7.3	0.1
CCOc1ccc(-n2c(SCC(=O)Nc3ccccc3-c3ccccc3)nnc2-c2cccs2)cc1	/	/	-18.4	/	/	8.8	/	/
C[C@H]1[C@@H](c2ccccc2)Oc2ccc(Cl)cc2S(=O)(=O)N1Cc1ccc(Cl)cc1	/	-7.0	-7.0	/	/	-15.9	/	/
CCC[C@H]1[C@@H](OC(=O)NCc2cccnc2)CC[C@@]23CCCN2C(=O)CCC[C@@H]13	/	/	21.2	/	/	/	/	/
COc1ccc(/C=C2\OC(=O)c3c(OC)cccc32)cc1OC	-54.9	61.7*	-147.7	-93.9	-111.7	-41.0	20.4*	0.4

High-throughput results as filed in PubChem.
